The text below walks through data of PubChem BioAssay.

A short description of assay [1]: inhibitors of TNFa-induced NFkB p65 translocation, primary screen, imaging, HUVEC, MLSMR starter and 10KST1 sets (AID 438;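 active means inhibition above 20% together with a positive visual image hit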;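 further: compound added about 3h40 before a 20 min TNFalpha stimulation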;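 on inhibition: signal is the nuclear over cytoplasmic p65 intensity ratio per well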). The conditions noted are these: HUVEC TNFa-induced p65 nuclear translocation; cell count: measured here: nuclei count (cytotoxicity indicator), at 2.08 µM; inhibition: at 2 µM, stronger effect = higher value, 0% TNFa-plus-vehicle, 100% no-TNFa wells.
Assay [2] in a line: reduction of polyQ htt aggregates in cells – imaging, exon1htt(103Q)mCFP cells, high-content imaging, primary screen (AID 483;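 active means visual image review flags a hit and inhibition of aggregation exceeds 20%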;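 further: compound exposure lasted 3 days before fixation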;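 on nuclei count: percent of the per-plate median nuclei count of sample wells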). As to conditions: exon1htt(103Q)mCFP cell line, aggregate imaging, at 2 µM; inhibition of aggregation: stronger effect = higher value; nuclei count: measured here: cell count, toxicity.
The nature of assay [3]: endothelial E-selectin expression blockers – imaging, HUVEC, immunofluorescence, MLSMR starter and 10KST1 sets, primary screen (AID 487;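 active means visually confirmed hit in the image check and inhibition above 20%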;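 on inhibition: signal is fraction of cell area covered by stained E-selectin grains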;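 on nuclei count: 100% = median nuclei count of all wells on the same plate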). As to conditions: HUVEC TNFalpha-induced E-selectin immunofluorescence imaging, at 2 µM; inhibition: stronger effect = higher value; nuclei count: measured here: cell number, toxicity.
For assay [4], the target named is Voltage-gated potassium channel subunit beta-2 (Rattus norvegicus) (UniProt P62483). In words: inhibitors of rat Kvbeta2 reductase activity – biochemical, NADPH fluorescence, primary screen (AID 622;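 active means fluorescence slope higher than the sample average by over 3 SD, cut at about -0.22 in these data, passing the limit was not always enough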;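 further: slope of raw intensity against log time taken from 70 to 1610 s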). As to conditions: recombinant KvBeta, 4-cyanobenzaldehyde reduction, at 10 µM, stronger effect = higher value.
Voltage-gated potassium channel subunit beta-2 (Rattus norvegicus), sequence (P62483 whole entry, looked up): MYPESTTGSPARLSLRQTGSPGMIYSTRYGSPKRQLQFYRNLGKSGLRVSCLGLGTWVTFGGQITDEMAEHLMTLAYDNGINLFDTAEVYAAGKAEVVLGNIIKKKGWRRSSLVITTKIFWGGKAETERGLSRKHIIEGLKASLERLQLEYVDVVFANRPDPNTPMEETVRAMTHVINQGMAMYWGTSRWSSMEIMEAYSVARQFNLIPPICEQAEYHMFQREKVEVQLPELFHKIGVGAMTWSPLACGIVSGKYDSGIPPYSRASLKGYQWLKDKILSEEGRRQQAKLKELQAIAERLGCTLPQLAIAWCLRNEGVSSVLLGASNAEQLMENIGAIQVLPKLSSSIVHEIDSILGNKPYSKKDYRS
Assay [5] shares this target. In words: enhancers of rat Kvbeta2 NADPH turnover – biochemical, NADPH fluorescence, primary screen (AID 623;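 active means NADPH fluorescence slope more negative than the mean of all samples by about 3 SD, 99.7% confidence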;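 further: fluorescence intensity change per second fitted from 20 to 320 s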). As to conditions: Recombinant KvBeta, NADPH fluorescence decrease slope, 10 min; at 10 µM; stronger effect = lower value.
Assay [6] has as its target Alpha-2C adrenergic receptor (Homo sapiens) (UniProt P18825). In words: compounds altering alpha2C-coupled GIRK flux – cell-based, HEK293 alpha2C/GIRK1/2, thallium flux, primary screen (AID 624;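 active means fluorescence slope after compound addition differing from the mean of all screened samples at 99.7% confidence, in either direction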;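 further: slope of fluorescence ratio to pre-addition baseline per second over 15 to 24 s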). As to conditions: thallium flux BTC fluorescence, at 10 µM, actives lie on both sides.
Assay [7] is described as follows: blockers of RIG-like receptor reporter activation – cell-based, Sendai virus stimulus, luciferase, 10K MLSCN set, TLR/RLR signaling modifier project, primary screen (AID 602276).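 Further: firefly luciferase from ISG56 promoter only with Renilla not read in this screen; 0% = Sendai virus plus DMSO and 100% = medium plus DMSO without virus.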 The conditions noted are these: HEK293 RL24 IRF3 luciferase reporter, at 10 µM, stronger effect = higher value.
Assay [8] is described as follows: TLR3 IRF3 reporter activation blockers – cell-based, poly I:C stimulus, luciferase, 10K MLSCN set, primary screen (AID 602277;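 active means inhibition of the reporter signal at or above 50%; inactive means inhibition below 50%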). As to conditions: HEK293-TLR3 RL24 IRF3 luciferase reporter, at 10 µM, stronger effect = higher value. On the technique in general: Reporter assays use an easily measured gene product as a stand-in for the process of interest.

The structures appear in SMILES notation. Calls of active or inactive are those of the source.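 How the source made its calls, unless noted: active means inhibition at or above 50% at 10 µM; inactive means inhibition below 50%.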

Alpha-2C adrenergic receptor (Homo sapiens), sequence (P18825 whole entry, looked up): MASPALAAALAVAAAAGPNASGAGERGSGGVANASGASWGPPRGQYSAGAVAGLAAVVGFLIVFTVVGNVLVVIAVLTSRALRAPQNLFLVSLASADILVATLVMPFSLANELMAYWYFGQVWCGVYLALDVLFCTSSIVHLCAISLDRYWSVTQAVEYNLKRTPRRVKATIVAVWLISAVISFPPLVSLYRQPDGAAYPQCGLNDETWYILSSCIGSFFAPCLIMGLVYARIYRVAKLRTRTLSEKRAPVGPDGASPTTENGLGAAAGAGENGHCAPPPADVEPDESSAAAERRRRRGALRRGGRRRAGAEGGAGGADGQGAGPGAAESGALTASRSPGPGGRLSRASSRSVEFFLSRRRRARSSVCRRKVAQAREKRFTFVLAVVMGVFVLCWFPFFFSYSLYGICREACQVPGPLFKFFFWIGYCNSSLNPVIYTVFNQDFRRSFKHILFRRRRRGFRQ

On to `CC1(C)Cc2c(sc3c2c(=N)n(Cc2ccco2)c(=O)n3Cc2ccccc2)CO1`, for which the cell count in assay [1] worked out at 790. Also, the inhibition (usually the change of the read-out against control, counted positive when it falls) in assay [1] was -10.7% (inactive); in assay [3], -27.8% (inactive); in assay [7] it was 13.1% (inactive); in assay [8], 23.7% (inactive). Besides, the inhibition of aggregation in assay [2] is 12% (inactive). Further, the nuclei count was 101% in assay [2] and 112% in assay [3]. Moreover, in assay [4], the fluorescence slope is -0.587 (inactive). Moreover, the NADPH fluorescence slope in assay [5] was 2.3e-06 (inactive). For the same compound, the slope in assay [6] is 0.0065 (inactive).
As to `Cc1ccc(S(=O)(=O)C2(C(=O)N3CCCCCC3)CC2)cc1`, in assay [1], the cell count was 439. In addition, the inhibition in assay [1] was -0.7% (inactive); in assay [3], -46.5% (inactive); in assay [7] it was 8.56% (inactive); in assay [8], 1.57% (inactive). In assay [2], the inhibition of aggregation is -0.7% (inactive). Further, the nuclei count in assay [2] came to 102%; in assay [3], 122%. Moreover, the fluorescence slope in assay [4] was -0.611 (inactive). In addition, the NADPH fluorescence slope in assay [5] is 4.7e-05 (inactive). The slope in assay [6] is 0.00663 (inactive).
Turning to `O=C(Nc1ccc(S(=O)(=O)N2CCc3ccccc32)cc1)c1ccc2c(c1)OCO2`, the cell count in assay [1] worked out at 307. The inhibition in assay [1] was -10% (inactive); in assay [3], 5.1% (inactive); in assay [7], -3.74% (inactive); in assay [8], -67.6% (inactive). Moreover, the inhibition of aggregation in assay [2] is 14.7% (inactive). Moreover, the nuclei count in assay [2] stood at 95.5%; in assay [3] it was 83.2%. The fluorescence slope in assay [4] is -0.603 (inactive). The NADPH fluorescence slope in assay [5] was -1.6e-05 (inactive). In addition, the slope in assay [6] was 0.0108 (inactive).
For the compound `COc1cc(C2c3c(n[nH]c3C)C(=O)N2c2ccc(C)cc2)ccc1O` (stereo not drawn), the cell count in assay [1] worked out at 335. Also, the inhibition in assay [1] is -8.1% (inactive); in assay [3] it was -34.1% (inactive); in assay [7], 3.65% (inactive); in assay [8] it was -2.36% (inactive). The inhibition of aggregation in assay [2] is -6% (inactive). Besides, the nuclei count in assay [2] came to 86.3%; in assay [3], 112%. Moreover, the fluorescence slope in assay [4] is -0.586 (inactive). The NADPH fluorescence slope in assay [5] was -2.8e-05 (inactive). The slope in assay [6] is 0.00346 (inactive).
For the compound `O=C(CCc1ccc(S(=O)(=O)N2CCOCC2)cc1)NCCc1ccccn1`, in assay [1], the cell count was 709. In addition, the inhibition in assay [1] was 3.1% (inactive); in assay [3] it was -158% (inactive); in assay [7] it was -4.86% (inactive); in assay [8], 1.41% (inactive). The inhibition of aggregation in assay [2] was -8% (inactive). In addition, the nuclei count in assay [2] stood at 104%; in assay [3], 144%. The fluorescence slope in assay [4] was -0.568 (inactive). Moreover, the NADPH fluorescence slope in assay [5] was 1.5e-05 (inactive). The slope in assay [6] is 0.00601 (inactive).
For `Cc1cccc(NC(=O)c2oc3c(c2C)C(=O)CC(C)(C)C3)n1`, the cell count in assay [1] worked out at 256. The inhibition in assay [1] is -4% (inactive); in assay [3], -63.6% (inactive); in assay [7], -18% (inactive); in assay [8] it was -30.8% (inactive). Also, the inhibition of aggregation in assay [2] is -4.5% (inactive). The nuclei count in assay [2] turned out to be 90.8%; in assay [3] it was 93.5%. For the same compound, the fluorescence slope in assay [4] is -0.403 (inactive). For the same compound, the NADPH fluorescence slope in assay [5] was -7.1e-05 (inactive). Moreover, in assay [6], the slope is 0.00548 (inactive).
Regarding `O=C(c1csc2ccccc12)N1CCCCCC1`, the cell count in assay [1] was found to be 359. Moreover, the inhibition in assay [1] is 5.6% (inactive); in assay [3], -16.8% (inactive); in assay [7], 7.71% (inactive); in assay [8], 5.9% (inactive). In addition, the inhibition of aggregation in assay [2] was 13.8% (inactive). Further, the nuclei count in assay [2] was 100%; in assay [3], 106%. The fluorescence slope in assay [4] is -0.512 (inactive). In addition, in assay [5], the NADPH fluorescence slope was 8.9e-06 (inactive). Further, in assay [6], the slope was 0.0038 (inactive).
For `COc1ccc(CCNC(=O)CSc2nnnn2-c2ccccc2OC)cc1OC`, the cell count in assay [1] is 681. The inhibition in assay [1] was -1.1% (inactive); in assay [3], -10.8% (inactive); in assay [7], 15.3% (inactive); in assay [8], 31.8% (inactive). Moreover, the inhibition of aggregation in assay [2] is 1.5% (inactive). The nuclei count came out at 106% in assay [2] and 109% in assay [3]. Also, the fluorescence slope in assay [4] is -0.531 (inactive). Besides, the NADPH fluorescence slope in assay [5] is -5.1e-05 (inactive). Besides, in assay [6], the slope is 0.00687 (inactive).
